Drawing on PubChem BioAssay (NCATS), this text covers Potency, activity change, negative = inhibition and max response for 24 compounds.

Molecules are shown by their SMILES. Results filed as inconclusive are left out. Activity calls are given as the source filed them. Unless noted, the call rests on the fitted dose curve; in most records, active means well fitted curve in the direction sought with a large enough effect; inconclusive means small, poorly fitted or top-dose-only effect, or another doubt; inactive means no such curve, though single readings can be large; an effect the other way counts as inactive or inconclusive.

In assay [1] the target is Cytochrome P450 3A4 (Homo sapiens) (UniProt P08684). The assay can be described thus: qHTS Assay for Inhibitors and Substrates of Cytochrome P450 3A4 (AID 884). Further: nearly all actives have a fitted effect of over 50% in size. Further: potency means the concentration at half of the fitted maximal effect. On activity change, negative = inhibition: on the % scale 0 is the no-effect control and ±100 the full control effect. The essentials:
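20 nM human CYP3A4 with 25 uM Luciferin-PPXE (at KM) in 200 mM KPO4, preincubated 10 min with compound; NADPH regeneration started a 60 min RT reaction. Luciferin detected by luminescence, normalized to 57 uM ketoconazole as full inhibition.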

Assay [2] is described as follows: Confirmation and Secondary Assay for Modulators of Hemoglobin Beta Chain Splicing at IVS2 654 locus (AID 910).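 Further: HeLa cells stably carrying EGFP split by mutant beta-globin IVS2-654 intron; per-well total GFP intensity by laser scanning cytometry after 2-day treatment; % of control where 0% means no effect.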 The essentials: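 Readout: per-well total peak green fluorescence (488 nm ex, 500–520 nm em) from objects 5–250 µm, reflecting correct splicing of an EGFP-654 reporter. Compounds were applied for 2 days at 37 °C to overnight-plated HeLa EGFP-654 cells; controls were DMSO and 500 nM IVS2-654 PNA.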

Assay [3] can be described thus: Confirmation and Secondary Assay for Modulators of Hemoglobin Beta Chain Splicing at IVS2 705 locus (AID 930).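 Further: HeLa cells stably expressing the EGFP-705 splicing reporter; GFP fluorescence per well restored by corrected splicing of the IVS2-705 intron in EGFP; % of control where 0% means no effect.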 The essentials: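 Secondary splice-site specificity test uses HeLa expressing CMV-driven EGFP interrupted by IVS2-705; cells were treated 2 days at 37C with 500 nM antisense PNA as positive control.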
A short description of assay [4]: qHTS Assay for Lipid Storage Modulators (AID 1519; calls by dose curve; on activity change, negative = inhibition: on the % scale 0 is the no-effect control and ±100 the full control effect). The following applies: Drosophila S3 cells, BODIPY lipid droplet/cell ratio, laser cytometry, cells loaded with oleic acid; for activity change, negative = inhibition: at 57.5 µM (top of the series). The essentials:
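Cells seeded at 5,000 per well were treated with compounds over a concentration series and loaded with oleic acid (400 uM, as added). Lipid droplet fluorescence (488 nm excitation, 500-530 nm channel) was read by laser-scanning cytometry and normalized to 20 uM Triacsin C.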

In assay [5] the target is Ubiquitin carboxyl-terminal hydrolase 1 (Homo sapiens) (UniProt O94782). As to the kind of experiment: Inhibitors of USP1/UAF1: Pilot qHTS (AID 504865).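 Further: rhodamine fluorescence freed from ubiquitin-rhodamine substrate followed over time; top concentration of the series differs between compounds; on the % scale 0 is the no-effect control and ±100 the full control effect; nearly all actives have a fitted effect of over 35% in size.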 The essentials: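 USP1/UAF1 complex (1nM) preincubated with compound 15 min at room temperature, then Ub-Rho substrate (150nM final) added. Fluorescence read kinetically at 480/540 nm, 6 reads every 60 seconds. Buffer: 50mM HEPES pH 7.8, 0.5mM EDTA, 0.1 mg/ml BSA, 1mM TCEP, 0.01% Tween-20.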
On the technique in general: In qHTS, concentration-response curves come from the screen itself.

The mark [6] stands for this setting: measured here: cell count channel max response.
The mark [7] stands for this setting: measured here: lipid channel max response.

Chain of Ubiquitin carboxyl-terminal hydrolase 1 (Homo sapiens) (O94782 whole entry, looked up): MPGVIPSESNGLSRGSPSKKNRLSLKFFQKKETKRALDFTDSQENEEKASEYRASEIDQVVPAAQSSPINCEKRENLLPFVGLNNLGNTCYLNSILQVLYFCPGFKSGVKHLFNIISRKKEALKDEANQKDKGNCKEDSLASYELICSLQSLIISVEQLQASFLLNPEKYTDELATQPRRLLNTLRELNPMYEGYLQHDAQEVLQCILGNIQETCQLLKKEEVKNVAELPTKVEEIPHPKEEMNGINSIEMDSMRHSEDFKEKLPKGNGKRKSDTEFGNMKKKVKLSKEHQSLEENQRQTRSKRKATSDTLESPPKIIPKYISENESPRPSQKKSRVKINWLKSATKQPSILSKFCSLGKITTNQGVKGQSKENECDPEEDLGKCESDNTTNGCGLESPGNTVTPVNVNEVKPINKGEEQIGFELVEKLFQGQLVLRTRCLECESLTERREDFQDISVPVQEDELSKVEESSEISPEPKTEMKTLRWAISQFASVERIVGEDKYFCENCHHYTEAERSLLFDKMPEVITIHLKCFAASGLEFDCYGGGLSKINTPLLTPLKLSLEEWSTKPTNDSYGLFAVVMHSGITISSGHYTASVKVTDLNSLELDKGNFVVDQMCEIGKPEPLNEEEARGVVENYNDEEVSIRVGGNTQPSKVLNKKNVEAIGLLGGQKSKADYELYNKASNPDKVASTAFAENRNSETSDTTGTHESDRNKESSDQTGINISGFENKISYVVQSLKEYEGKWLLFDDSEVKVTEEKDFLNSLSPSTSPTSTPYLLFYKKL
Chain of Cytochrome P450 3A4 (Homo sapiens) (P08684 whole entry, looked up): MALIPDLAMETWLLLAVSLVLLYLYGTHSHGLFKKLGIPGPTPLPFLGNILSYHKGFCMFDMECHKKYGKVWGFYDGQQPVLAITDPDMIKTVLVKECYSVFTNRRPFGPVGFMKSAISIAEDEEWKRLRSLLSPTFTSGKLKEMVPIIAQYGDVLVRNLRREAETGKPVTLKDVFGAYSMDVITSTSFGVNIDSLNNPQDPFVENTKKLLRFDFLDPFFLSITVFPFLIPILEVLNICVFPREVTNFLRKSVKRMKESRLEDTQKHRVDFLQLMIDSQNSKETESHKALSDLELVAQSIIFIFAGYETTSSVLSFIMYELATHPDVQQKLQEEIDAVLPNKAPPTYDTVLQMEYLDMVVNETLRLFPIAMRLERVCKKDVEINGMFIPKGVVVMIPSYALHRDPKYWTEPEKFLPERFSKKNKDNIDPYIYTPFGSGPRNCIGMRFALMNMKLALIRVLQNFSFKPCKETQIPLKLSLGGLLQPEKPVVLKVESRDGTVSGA

For `COC(=O)C(C)c1ccc(C(=O)c2cccs2)cc1` (stereo not drawn), the Potency result in assay [1], in assay [2], in assay [3] and in assay [5] was “inactive” each time. For the same compound, the activity change, negative = inhibition in assay [4] is 9.81% (inactive). In addition, the max response in assay [4] (setting [6]) was -1.55%; in assay [4] (setting [7]) it was 12.4%.

Take `OC1C2COC(O2)[C@H](O)C1O` (stereo partly drawn): the Potency entry in assay [1], in assay [2], in assay [3] and in assay [5] was “inactive” throughout. Moreover, the activity change, negative = inhibition in assay [4] was 7.67% (inactive). For the same compound, the max response in assay [4] (setting [6]) was 12.6%; in assay [4] (setting [7]), 22.2%.

`CCC(C)C(NC)C(=O)O` (stereo not drawn): the Potency entry in assay [1], in assay [2], in assay [3] and in assay [5] was “inactive” throughout. Besides, in assay [4], the activity change, negative = inhibition was 5.09% (inactive). Besides, the figures for the max response in assay [4] (setting [6]) and in assay [4] (setting [7]) were 17.4% and 24.1%, respectively.

For `COc1ccc(C(=O)c2ccccc2)c(O)c1O`, the Potency result in assay [1], in assay [2], in assay [3] and in assay [5] was “inactive” each time. Moreover, the activity change, negative = inhibition in assay [4] is 1.94% (inactive). Moreover, the max response in assay [4] (setting [6]) is -24.4%; in assay [4] (setting [7]), -18%.

For `Nc1nc2nc(Cl)[nH]c2c(=O)[nH]1`, the Potency entry in assay [1], in assay [2], in assay [3] and in assay [5] was “inactive” throughout. In addition, in assay [4], the activity change, negative = inhibition was 6.34% (inactive). The max response in assay [4] (setting [6]) was found to be 6.47%; in assay [4] (setting [7]), 14.5%.

On to `Nc1nc2ncc(=O)[nH]c2c(=O)[nH]1`, for which the Potency result in assay [1], in assay [2], in assay [3] and in assay [5] was “inactive” throughout. Further, the activity change, negative = inhibition in assay [4] is 4.1% (inactive). For the same compound, the max response in assay [4] (setting [6]) worked out at 2.7%; in assay [4] (setting [7]) it was 6.73%.

With `O=c1cc(-c2ccccc2)oc2cc(O)c(O)cc12`, the Potency result in assay [1], in assay [2], in assay [3] and in assay [5] was “inactive” each time. Further, the activity change, negative = inhibition in assay [4] is -1.09% (inactive). For the same compound, the max response is -7.11% in assay [4] (setting [6]) and -6.23% in assay [4] (setting [7]).

As for `CNC1C(O)C(O)C(CO)O[C@H]1OC1C(O[C@@H]2C(O)C(O)[C@@H](N=C(N)N)C(O)C2N=C(N)N)OC(C)[C@]1(O)C=O` (stereo partly drawn), the Potency entry in assay [1], in assay [2], in assay [3] and in assay [5] was “inactive” in each case. Also, the activity change, negative = inhibition in assay [4] was 11.1% (inactive). Besides, the max response came to 10.8% in assay [4] (setting [6]) and 24.1% in assay [4] (setting [7]).

For `Nc1ncnc2c1nc(Cl)n2C1OC(CO)C(O)C1O` (stereo not drawn), the Potency result in assay [1], in assay [2], in assay [3] and in assay [5] was “inactive” in each case. Besides, the activity change, negative = inhibition in assay [4] is 3.24% (inactive). Further, the max response came to 5.55% in assay [4] (setting [6]) and 12.1% in assay [4] (setting [7]).

On to `COc1cc(OC)c2c(c1Cl)OC1(C2=O)C(O)=CC(=O)CC1C` (stereo not drawn), for which the Potency entry in assay [1], in assay [2], in assay [3] and in assay [5] was “inactive” each time. The activity change, negative = inhibition in assay [4] is 0.55% (inactive). Also, the max response in assay [4] (setting [6]) is -1.12%; in assay [4] (setting [7]), 2.38%.

`COc1cc(O)ccc1C(C)=O`: the Potency result in assay [1], in assay [2], in assay [3] and in assay [5] was “inactive” in each case. The activity change, negative = inhibition in assay [4] is 7.68% (inactive). Also, the max response in assay [4] (setting [6]) is 24.4%; in assay [4] (setting [7]), 34.1%.

As for `CCCCCCCCCCCCCc1ccco1`, the Potency result in assay [1], in assay [2], in assay [3] and in assay [5] was “inactive” each time. In addition, the activity change, negative = inhibition in assay [4] was 1.58% (inactive). The max response in assay [4] (setting [6]) was -6.07%; in assay [4] (setting [7]) it was 3.51%.

For the compound `COC(=O)Oc1ccccc1C(=O)O`, the Potency entry in assay [1], in assay [2], in assay [3] and in assay [5] was “inactive” throughout. The activity change, negative = inhibition in assay [4] is 5.3% (inactive). The max response worked out at 15.1% in assay [4] (setting [6]) and 21.1% in assay [4] (setting [7]).

Turning to `C#CCCCCCCCCCCCC(=O)CC(O)COC(C)=O` (stereo not drawn), the Potency result in assay [1], in assay [2], in assay [3] and in assay [5] was “inactive” in each case. The activity change, negative = inhibition in assay [4] was 3.5% (inactive). The max response amounted to 13.4% in assay [4] (setting [6]) and 17.1% in assay [4] (setting [7]).

`CC(C)/C(O)=C1/C(=O)OC(c2ccoc2)[C@@]2(C)C(O)C(O)[C@@]34OC5(C)OC67CC(C)(C(O)[C@@]6(O)C(O)[C@@]3(O5)C12)C(CC(=O)O)[C@@]74C` (stereo partly drawn): the Potency in assay [1] was 12.6 µM (active). The Potency entry in assay [2], in assay [3] and in assay [5] was “inactive” each time. The activity change, negative = inhibition in assay [4] is 0.873% (inactive). In addition, the max response in assay [4] (setting [6]) is -1.97%; in assay [4] (setting [7]) it was 0.302%.

Take `Cc1cn(C2CCC(CO)O2)c(=O)[nH]c1=O` (stereo not drawn): the Potency result in assay [1], in assay [2], in assay [3] and in assay [5] was “inactive” each time. Moreover, the activity change, negative = inhibition in assay [4] is 4.05% (inactive). Besides, the max response came to 13.1% in assay [4] (setting [6]) and 17.4% in assay [4] (setting [7]).

On to `O=C(/C=C/c1ccc(O)c(O)c1)O[C@H]1C[C@@](O)(C(=O)O)CC(O)C1O` (stereo partly drawn), for which the Potency result in assay [1], in assay [2], in assay [3] and in assay [5] was “inactive” throughout. Further, the activity change, negative = inhibition in assay [4] was 12.5% (inactive). Further, the max response in assay [4] (setting [6]) was 13.7%; in assay [4] (setting [7]), 29.5%.

`C=CCSCC=C`: the Potency entry in assay [1], in assay [2], in assay [3] and in assay [5] was “inactive” each time. For the same compound, the activity change, negative = inhibition in assay [4] was 6.16% (inactive). Moreover, the max response in assay [4] (setting [6]) was -10.4%; in assay [4] (setting [7]), -1.96%.

For the compound `Nc1nc2c(nc(Br)n2C2CC(O)C(CO)O2)c(=O)[nH]1` (stereo not drawn), the Potency entry in assay [1], in assay [2], in assay [3] and in assay [5] was “inactive” each time. In assay [4], the activity change, negative = inhibition was 3.88% (inactive). In addition, the figures for the max response in assay [4] (setting [6]) and in assay [4] (setting [7]) were 4.93% and 9.77%, respectively.

As for `CCOC(=O)C(=O)C1(C(=O)OCC)Oc2cc(OC)cc(OC)c2C(=O)C1c1ccccc1` (stereo not drawn), the Potency entry in assay [1], in assay [2], in assay [3] and in assay [5] was “inactive” each time. Besides, the activity change, negative = inhibition in assay [4] is 5.57% (inactive). Also, the values for the max response in assay [4] (setting [6]) and in assay [4] (setting [7]) were 9.96% and 15%, respectively.

Turning to `CCC(/C=C/C(C)C1CCC2C3CC=C4CC(O)CC[C@@]4(C)C3CC[C@@]12C)C(C)C` (stereo partly drawn), the Potency entry in assay [1], in assay [2], in assay [3] and in assay [5] was “inactive” each time. In addition, the activity change, negative = inhibition in assay [4] is -0.637% (inactive). Further, the values for the max response in assay [4] (setting [6]) and in assay [4] (setting [7]) were 13.1% and 13.6%, respectively.

As to `CC(=O)N1CCCC1C(=O)O` (stereo not drawn), the Potency result in assay [1], in assay [2], in assay [3] and in assay [5] was “inactive” in each case. Also, in assay [4], the activity change, negative = inhibition was 7.19% (inactive). For the same compound, the max response in assay [4] (setting [6]) is 1.45%; in assay [4] (setting [7]), 9.22%.

Turning to `CS(=O)(=O)c1ccc(C(O)C(CO)NC(=O)C(Cl)Cl)cc1` (stereo not drawn), the Potency result in assay [1], in assay [2], in assay [3] and in assay [5] was “inactive” in each case. Also, the activity change, negative = inhibition in assay [4] was 6.29% (inactive). Also, the max response in assay [4] (setting [6]) is 3.52%; in assay [4] (setting [7]) it was 13.6%.

`C=C1C(N)CC2CC1C2(C)C` (stereo not drawn): the Potency entry in assay [1], in assay [2], in assay [3] and in assay [5] was “inactive” in each case. The activity change, negative = inhibition in assay [4] was 1.08% (inactive). Further, the max response in assay [4] (setting [6]) is 14%; in assay [4] (setting [7]) it was 14.9%.
